# Experimental data: ChEMBL document CHEMBL3988442, “University of Dundee, Small-Polar-MMV Screening Library” (2021)
# In all, about 69,000 compounds went through this assay and about 1,000 (1.4%) showed an effect of 50% or more. The entries come from a sample that favours strong results as a whole.
# Test system: Leishmania donovani
# Experiment: Leishmania intramacrophage assay
# Type: functional, organism-based
# Parameters: scale not given: in the data most compounds retested in dose-response had high values
smiles,measurement,setting,value
COc1c(C2CCCN2C(=O)CCNc2ncccn2)c(C)nn1C (stereo unspecified),Percent Effect,30 µM,5.312%
COc1ccc(CN(C(=O)C2CCCS2)c2ccncc2)cc1 (stereo unspecified),Percent Effect,"30.3 µM, […]",-1.322%
COc1cc(Oc2ccc(C#N)cn2)ccc1CN1CCCC1,Percent Effect,"30.3 µM, […]",2.326%
COc1cc(Oc2ccc(C(F)(F)F)cn2)ccc1CN1CCCC1,Percent Effect,"30.3 µM, […]",61.15%
COc1ccc(Oc2ccc(C(F)(F)F)cn2)cc1CN1CCCC1,Percent Effect,"30.3 µM, […]",2.243%
COCCOCC(=O)Nc1ccnn1-c1ccc(Cl)cc1,Percent Effect,"30.3 µM, […]",23.94%
COCC(=O)Nc1ccnn1-c1ccc(Cl)cc1,Percent Effect,"30.3 µM, […]",82.71%
CCOCCC(=O)Nc1ccnn1-c1ccc(Cl)cc1,Percent Effect,"30.3 µM, […]",0.3355%
Cc1n[nH]c(C)c1CCN(C)c1ccc(-c2nc(C3CC3)no2)cn1,Percent Effect,"30.3 µM, […]",22.75%
Cc1nc(CCNC(=O)C(N)c2c(C)n[nH]c2C)sc1C (stereo unspecified),Percent Effect,"30.3 µM, […]",7.254%
Cc1nc(CNC(=O)NC2CCN(c3cccc(Cl)c3)C2)no1 (stereo unspecified),Percent Effect,"30.3 µM, […]",40.16%
CC(C)c1n[nH]c(C2CN(Cc3ccno3)CCO2)n1 (stereo unspecified),Percent Effect,"30.3 µM, […]",53.56%
CC(C)c1n[nH]c(C2CN(Cc3ncc[nH]3)CCO2)n1 (stereo unspecified),Percent Effect,"30.3 µM, […]",-15.06%
Cc1nc(CN2CCOC(c3nc(C(C)C)n[nH]3)C2)oc1C (stereo unspecified),Percent Effect,"30 µM, 30.03 µM",-6.521%
Cc1cnn(CCNCc2ccc(S(C)(=O)=O)cc2)c1,Percent Effect,"30.3 µM, […]",-1.29%
CC(C)CCc1n[nH]c(C(=O)O)c1Br,Percent Effect,"30.3 µM, […]",1.329%
O=C(O)C(F)(F)F.O=C(c1ccco1)N1CC[C@@H]2CN(C3CCOCC3)CCO[C@@H]2C1,Percent Effect,"30.3 µM, […]",39.91%
O=C(O)C(F)(F)F.O=C(c1ccco1)N1CCO[C@@H]2CN(CC3CC3)CC[C@@H]2C1,Percent Effect,"30.3 µM, […]",52.8%
O=C(O)C(F)(F)F.O=C(c1ccco1)N1CCO[C@@H]2CN(Cc3nccs3)CC[C@@H]2C1,Percent Effect,"30.3 µM, […]",43.58%
CCS(=O)(=O)N1CC[C@H]2[C@H]1CC(=O)N2Cc1csc(C)n1,Percent Effect,"30.3 µM, […]",11.91%
O=C(C1CCOCC1)N1C[C@H]2CCC[C@@]2(COCc2ccccn2)C1,Percent Effect,"30.3 µM, […]",39.51%
O=C(C1CCC1)N1C[C@@H]2CC[C@H](C1)N(S(=O)(=O)c1ccccc1)C2,Percent Effect,"30.3 µM, […]",-6.923%
O=C1CCC(=O)c2oc3ccc(Br)cc3c2N1,Percent Effect,"30.3 µM, […]",-16.45%
Cc1cc(Nc2cnccn2)cc(C2CCCN2)n1 (stereo unspecified),Percent Effect,"30.3 µM, […]",50.63%
Cc1nc(Nc2cnccn2)cc(C2CCCN2)n1.Cl (stereo unspecified),Percent Effect,"30.3 µM, […]",-4.51%
Cc1cc(Nc2cnccn2)cc(C2CCCNC2)n1 (stereo unspecified),Percent Effect,"30.3 µM, […]",-25.49%
CSC1(CNC(=O)CCc2ccc(Cl)s2)CCOCC1,Percent Effect,"30.3 µM, […]",-1.683%
COCCN1CCC(CNC(=O)c2ccnc(-n3ccnc3)c2)CC1,Percent Effect,"30.3 µM, […]",-33.66%
CCOCC1CN(Cc2ccoc2)Cc2cn(CC3CC3)nc21 (stereo unspecified),Percent Effect,"30.3 µM, […]",26.22%
CCS(=O)(=O)N1CCCC(c2nccn2Cc2ccccn2)C1 (stereo unspecified),Percent Effect,"30.3 µM, […]",2.474%
CCS(=O)(=O)N1CCN(C(=O)NC(C)C)CC2(CC(=O)N(C)C2)C1 (stereo unspecified),Percent Effect,"30.3 µM, […]",15.87%
CCn1nnc(NCc2ccc(-c3ccc(Br)cc3)o2)n1,Percent Effect,"30.3 µM, […]",4.739%
CCC(CO)NCc1ccc(-c2ccccc2)o1.Cl (stereo unspecified),Percent Effect,"30.3 µM, […]",7.098%
CCC(CO)NCc1ccc(-c2ccc(F)cc2)o1.Cl (stereo unspecified),Percent Effect,"30.3 µM, […]",4.62%
CCCn1nnc(NCc2ccc(-c3ccc(Br)cc3)o2)n1,Percent Effect,"30.3 µM, […]",-28.31%
CCC(CO)NCc1ccc(-c2ccccc2F)o1 (stereo unspecified),Percent Effect,"30.3 µM, […]",4.793%
CC(NCc1ccc(-c2ccc(Cl)cc2)o1)c1nnc2n1CCC2 (stereo unspecified),Percent Effect,"30.3 µM, […]",-2.109%
CCC(CO)NCc1ccc(-c2ccc(F)c(Cl)c2)o1.Cl (stereo unspecified),Percent Effect,"30.3 µM, […]",76.93%
CCC(CO)NCc1ccc(-c2ccc(Cl)cc2)o1.Cl (stereo unspecified),Percent Effect,"30.3 µM, […]",78.06%
CCC(CO)NCc1ccc(-c2ccc(Br)cc2)o1.Cl (stereo unspecified),Percent Effect,"30.3 µM, […]",86.07%
COCCN1CCN(CC(=O)NC2(C#N)CCCC2)CC1,Percent Effect,"30.3 µM, […]",21.7%
Cn1cc(-c2cnc(N3CCOCC3)nc2)cc1C(=O)NCCC#N.O=C(O)C(F)(F)F,Percent Effect,"30.3 µM, […]",12.83%
CN(CC(=O)NC(C)(C)C)Cc1cccc2c1OCCO2,Percent Effect,"30.3 µM, […]",16.54%
CC1CCN(c2ccc(NC(=O)CCn3cccn3)cc2)CC1,Percent Effect,"30.3 µM, […]",16.17%
Cc1cc(C(=O)N2C[C@@H]3[C@@H](C2)OCC(=O)N3CC2CC2)no1,Percent Effect,"30 µM, 30.03 µM",18.33%
Cc1nn(C)cc1-c1cncn1CCN(C)C1CCCC1.Cl,Percent Effect,"30.3 µM, […]",52.65%
CCn1nc(C)c(-c2cncn2CCN(C)C2CCCC2)c1C.Cl,Percent Effect,"30.3 µM, […]",32.48%
CCCn1nc(C)c(-c2cncn2CCN(C)C2CCCC2)c1C.Cl,Percent Effect,"30.3 µM, […]",42.92%
CC(C)C1CN(c2nccc(N)n2)CCC(=O)N1Cc1ccc(F)cc1 (stereo unspecified),Percent Effect,"30.3 µM, […]",-20.97%
COc1cccc2c1OCC(CNC(=O)Cn1ccnc1C)C2 (stereo unspecified),Percent Effect,"30.3 µM, […]",4.9%
OC(CNCCn1cccn1)COc1ccc(F)cc1 (stereo unspecified),Percent Effect,"30.3 µM, […]",20.47%
OC(CNCCn1cccn1)COc1ccc(Br)cc1 (stereo unspecified),Percent Effect,"30.3 µM, […]",25.57%
OC(CNCCn1cccn1)COc1ccc2ccccc2c1 (stereo unspecified),Percent Effect,"30.3 µM, […]",56.8%
Cc1nnc2n1CCN(C(=O)C(OC1CCCC1)c1ccccc1)C2 (stereo unspecified),Percent Effect,"30.3 µM, […]",5.78%
O=C(Nc1ccc(S(=O)(=O)Nc2c(F)cccc2F)cc1)N1CCCC1,Percent Effect,"30.3 µM, […]",12.59%
CC(=O)NCC(=O)N1CCOC2(CCCN(c3cccnc3)C2)C1.O=C(O)C(F)(F)F (stereo unspecified),Percent Effect,"30 µM, 30.03 µM",4.273%
Cc1nc2ccc(-n3ncnc3[C@@H]3CCCN3S(C)(=O)=O)cc2s1,Percent Effect,"30.3 µM, […]",99.47%
CS(=O)(=O)N1CCC[C@H]1c1ncnn1-c1ccc2c(c1)OCO2,Percent Effect,"30.3 µM, […]",-61.62%
CC(=O)N1CCCCC1c1ncnn1-c1ccc2nc(C)sc2c1 (stereo unspecified),Percent Effect,"30.3 µM, […]",29.12%
COc1ccc(OCCc2nnc(NC(C)=O)s2)cc1,Percent Effect,"30.3 µM, […]",-16.84%
O=C(NC1CCS(=O)(=O)C1)c1ccc(SCc2cscn2)cc1 (stereo unspecified),Percent Effect,"30.3 µM, […]",10.79%
CCNC(=O)[C@@H]1CCCN1C1(C(=O)NC)CCCCC1.Cl,Percent Effect,"30.3 µM, […]",-2.22%
O=C(c1cc[nH]n1)N1CCCC(c2cc(C(F)(F)F)[nH]n2)C1 (stereo unspecified),Percent Effect,30 µM,-11.08%
O=C(c1cc(Cl)c[nH]1)N1CCCC(c2cc(C(F)(F)F)[nH]n2)C1 (stereo unspecified),Percent Effect,30 µM,52.35%
O=C(c1ccc[nH]1)N1CCCC(c2cc(C(F)(F)F)[nH]n2)C1 (stereo unspecified),Percent Effect,"30 µM, 30.03 µM",44.22%
N#Cc1c(CN2CCCCC2Cn2cncn2)cn2ccccc12 (stereo unspecified),Percent Effect,"30.3 µM, […]",-0.3662%
